In PubChem BioAssay (NCI):
This is part of a sample that, as a whole, favours compounds with a hit. Of some 83,000 tested, about 20% had one in any assay.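 Single-dose data. Exposure time 48 hours. Values below 10 considered active.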 Active and inactive are the calls of the source.

tested on: SK-OV-3 ovarian; assay: NCI-60 one-dose screen, 48 h (100 = growth as untreated, 0 = no growth, -100 = all killed); settings: 10 µM unless noted
Description: Growth inhibition of the SK-OV-3 human tumor cell line is measured as a screen for anti-cancer activity. Cells are grown in 96 well plates and exposed to the test compound for 48 hours. Compounds are tested at a single concentration, which is 10^-5 M for most compounds. The reported endpoint is percent growth (GI% or GIPRCNT), where numbers from 0 - 100% represent growth inhibition, and numbers from -100% - 0 represent cell death. For example, a value of 40 represents 60% growth inhibition. A value of 0 means no net growth occurred over the course of the experiment. A value of -40 indicates 40% of cells at the beginning of the experiment died by the end of the experiment. A value of -100 means all cells are dead at the end of the experiment.
NCI-60 Human Tumor Cell Lines Screen was performed using the standard one-dose NCI protocol, which is described in more detail at https://dtp.cancer.gov/discovery_development/nci-60/default.htm.
Compounds with GIPRCNT values below 10 were considered active. Activity score was based on GIPRCNT using the following formula: […]
Score is 0 for GIPRCNT values of 100 or above, 50 for GIPRCNT values of 0, and 100 for GIPRCNT values of -100.

| SMILES | growth |
| --- | --- |
| COC1=CC(c2ccc[nH]2)=N/C1=C\c1[nH]c(C)c(C(=O)CCCCCCCCC(=O)O[C@H]2CC[C@H]3C4CCc5cc(O)ccc5C4CC[C@]23C)c1C (stereo not given in full) | 49.2% (inactive) |
| CCCCCCCCCCCC1=NC(C)(C)CN1C(C)(C)CO | 73.8% (inactive) |
| COc1cc(/C=C/C(=O)c2ccc(NC(=O)CSc3nnc(-c4ccc(Cl)cc4)n3-c3ccccc3)cc2)cc(OC)c1OC | 86.6% (inactive) |
| Clc1ncnc2scc(C3COc4ccccc4O3)c12 (stereo not given) | 115% (inactive) |
| Cn1c(=O)c2c3c(oc2c2ccccc21)C(=O)c1ccccc1C3=O | 93.6% (inactive) |
| CC1CN(CCCOC(=O)Nc2ccc(Cl)cc2)CCN1C(C)(C)C (stereo not given) | 93.8% (inactive) |
| O=C(C(Br)C(Br)c1ccccc1)C(Br)C(Br)c1ccccc1 (stereo not given) | 83.1% (inactive) |
| COc1ccc(C2=Nn3c(nnc3-c3ccc(Cl)cc3N)SC2)cc1 | 102% (inactive) |
| CC(=O)OC1Oc2cc(C)c(C)cc2-c2oc(=O)c(-c3cc4ccccc4oc3=O)cc21 (stereo not given) | 89.4% (inactive) |
| O=C(O)/C=C(\c1nc2ccc([N+](=O)[O-])cc2[nH]1)c1cc(Cl)ccc1O | 29.9% (inactive) |
| CCOC(=O)C(Nc1ccccc1)C(=O)OCC | 105% (inactive) |
| CC1(C)CC[C@]2(C(=O)N3CCNCC3)CC[C@]3(C)C(=CC[C@@H]4[C@@]5(C)CCC(=O)C(C)(C)[C@@H]5CC[C@]43C)[C@@H]2C1 | 109% (inactive) |
| Cc1cc(C)cc(Nc2cc(C)nc3nc(C(F)(F)F)nn23)c1 | 47.8% (inactive) |
| C=CCOc1c(Br)cc(Br)cc1Br | 64.9% (inactive) |
| COc1ccc2c(c1)N(CCO)C1=C(C(=O)OC1)C2c1cccc(Br)c1 (stereo not given) | 28.5% (inactive) |
| COc1cc(-c2csc(NC(=O)Nc3cccc(C(F)(F)F)c3)n2)cc(OC)c1OC | 80.7% (inactive) |
| N#Cc1c(NN)n(C2OC(CO)C(O)C2O)c2ncnc(N)c12 (stereo not given) | 2.07% (active) |
| CCc1ccc(Nc2ncnc3c2cnn3-c2cccc(Br)c2)cc1 | 104% (inactive) |
| CCCCCNCCCCCNc1cc(OC)cc2cccnc12 | 91.2% (inactive) |
| Cc1cccc(C(=O)O)n1 | 119% (inactive) |

| SMILES | growth |
| --- | --- |
| COc1ccc(C(=O)c2cc(C)c(OC)c(C)c2)cc1OC(=O)CCl | 20.6% (inactive) |
| CSCCC1NC(=O)C(C(C)=Nc2ccccc2)=C1O (stereo not given) | 101% (inactive) |
| CC(=O)[C@@]1(O)[C@H](C)C[C@H]2[C@@H]3C=C(C)C4=Cc5c(cnn5-c5ccccc5)C[C@]4(C)[C@H]3[C@@H](O)C[C@@]21C | 38.7% (inactive) |
| CCOC(=O)c1ccccc1SC(C[N+](=O)[O-])c1ccccc1 (stereo not given) | 117% (inactive) |
| CCCCCCCCCCC(C(O)c1ccccc1)N1CCCCC1 (stereo not given) | 36.1% (inactive) |
| N#Cc1ccc(NC(=O)Nc2nc3ccc(OC(F)(F)F)cc3s2)cc1 | 0.444% (active) |
| CCCCn1c(-c2ccc(F)cc2)nc2cc(OC)c(OC)cc2c1=O | 120% (inactive) |
| CCN(CC)CCCNc1cccc2c(C)cc(OC)nc12 | 106% (inactive) |
| O=C(CSc1ccc(Cl)cc1)Nc1ccc(-c2nc3ccccc3s2)c(Cl)c1 | 94.7% (inactive) |
| CN1CCN(Cc2ccc(NC(=O)c3cncc(C#Cc4ccc(N)nc4)c3)cc2C(F)(F)F)CC1 | -11% (active) |
| CCOCC(O)(c1ccc(Cl)cc1)c1ccc(Cl)cc1 | 105% (inactive) |
| O=C1C=CC(=O)N1CO | 116% (inactive) |
| COc1cc(C2CC(c3cccc(Nc4ccnc5cc(Cl)ccc45)c3)=NN2c2ccc(Cl)cc2)cc(OC)c1OC (stereo not given) | 92.2% (inactive) |
| O=S(=O)(NCC[C@@H]1C[C@H]1c1ccc2ccccc2c1)c1ccc(C(F)(F)F)cc1 | 103% (inactive) |
| COc1c(B(O)O)cccc1-c1nc2c(F)cc3n[nH]c(C)c3c2c2c1CCCC2 | -1.49% (active) |
| O=C(CCc1nc2sc3c(c2c(=O)[nH]1)CCC3)NCc1cn(-c2ccccc2)nc1-c1ccccc1 | 68.5% (inactive) |
| Cc1cc(N=Nc2ccc(-c3ccc(N=Nc4ccc(O)c(C(=O)O)c4)cc3)cc2)c(N)c(N=Nc2ccc(C(=O)O)cc2)c1N | 103% (inactive) |
| CC1C2CCC(C2)C1COCCOCCO (stereo not given) | 110% (inactive) |
| COc1cc(C)c2c(=O)c3c(oc2c1)C(=O)c1c(O)c(OC)cc(O)c1C3=O | 9.16% (active) |
| O=C(CI)NCCNc1cccc2c(S(=O)(=O)O)cccc12 | 106% (inactive) |
